Results published in PubChem BioAssay AID1159580 (chemical genetic matrix, 2015).
“And” between values parts separate entries of the source, which are not always exact repeats. Identical values can stand only once. Hit rate of the full screen: of about 5,500 compounds, about 2,000 (36%) were called active. Another 18% or so got no clear call; they are omitted. Cut-off read from the data, not from the text of the source: active = normalized growth mostly below about 0.91 (no sharp cut-off); inconclusive = no clear call, values can overlap the other calls; inactive = mostly above about 0.92. Some of the results follow.

Assay: chemical genetic growth profiling, strain panel (AID 1159580);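 note: tested at 20 µM; growth read once vehicle control cultures reached saturation at 30 °C; 1 = growth at the plate median or of vehicle wells; lower values mean less growth of the strain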
Settings: S. cerevisiae deletion strains, growth OD

Measured: normalized growth

CN1CCC[C@H]1c1cccnc1
inactive: locus YAL013W, strain DEP1, active compounds read low 0.998 | locus YAL021C, strain ccr4, active compounds read low 1.02 | locus YAL026C, strain drs2, active compounds read low 1.03 | locus YAL030W, strain snc1, active compounds read low 1.02 | locus YBL061C, strain skt5, active compounds read low 1.03 | locus YBR009C, strain hhf1, active compounds read low 1.02 | locus YBR021W, strain FUR4, active compounds read low 0.968 | locus YBR023C, strain chs3, active compounds read low 1.05 | locus YBR171W, strain sec66, active compounds read low 1.05 | locus YBR229C, strain ROT2, active compounds read low 0.992 | locus YBR231C, strain swc5, active compounds read low 1.02 | locus YBR279W, strain paf1, active compounds read low 1.02 | locus YCL011C, strain gbp2, active compounds read low 1.03 | locus YCL016C, strain dcc1, active compounds read low 1.03 | locus YCL029C, strain bik1, active compounds read low 0.995 | locus YCL061C, strain MRC1, active compounds read low 1 | locus YCL069W, strain vba3, active compounds read low 1.04 | locus YCR088W, strain abp1, active compounds read low 1.02 | locus YDL005C, strain med2, active compounds read low 1.03 | locus YDL035C, strain GPR1, active compounds read low 1.01 | locus YDL040C, strain nat1, active compounds read low 1.02 | locus YDL074C, strain BRE1, active compounds read low 1.03 | locus YDL101C, strain DUN1, active compounds read low 0.994 | locus YDL134C, strain PPH21, active compounds read low 0.994 | locus YDL185W, strain tfp1, active compounds read low 0.983 | locus YDL192W, strain arf1, active compounds read low 0.997 | locus YDR001C, strain nth1, active compounds read low 1.03 | locus YDR069C, strain doa4, active compounds read low 1.02 | locus YDR101C, strain arx1, active compounds read low 1 | locus YDR137W, strain rgp1, active compounds read low 1.05 | locus YDR150W, strain NUM1, active compounds read low 0.999 | locus YDR159W, strain sac3, active compounds read low 1 | locus YDR162C, strain NBP2, active compounds read low 1.03 | locus YDR195W, strain ref2 1.02 | locus YDR297W, strain sur2, active compounds read low 1.02 | locus YDR318W, strain mcm21, active compounds read low 0.983 | locus YDR334W, strain swr1, active compounds read low 1.03 | locus YDR335W, strain msn5, active compounds read low 1.03 | locus YDR388W, active compounds read low 0.996 | locus YDR392W, strain spt3, active compounds read low 0.964 | locus YDR502C, strain sam2, active compounds read low 1 | locus YEL003W, strain gim4, active compounds read low 1.02 | locus YEL037C, strain rad23, active compounds read low 1.03 | locus YEL061C, strain CIN8 (second series), active compounds read low 1.03 | locus YEL061C, strain CIN8, active compounds read low 0.993 | locus YER015W, strain faa2, active compounds read low 1.03 | locus YER016W, strain bim1, active compounds read low 1.02 | locus YER110C, active compounds read low 0.985 | locus YER111C, strain swi4, active compounds read low 1.04 | locus YER155C, strain BEM2 (second series), active compounds read low 0.991 | locus YER155C, strain BEM2, active compounds read low 0.992 | locus YER167W, strain BCK2, active compounds read low 0.98 | locus YFR010W, strain ubp6, active compounds read low 1.03 | locus YGL078C, strain dbp3, active compounds read low 0.994 | locus YGL086W, strain mad1, active compounds read low 0.969 | locus YGL167C, strain pmr1, active compounds read low 1.04 | locus YGL173C, strain kem1, active compounds read low 1.03 | locus YGL227W, strain vid30, active compounds read low 1.04 | locus YGL240W, strain doc1, active compounds read low 1 | locus YGL248W, strain PDE1, active compounds read low 0.985 | locus YGL253W, strain hxk2, active compounds read low 1.04 | locus YGR078C, strain PAC10, active compounds read low 1.04 | locus YGR135W, strain pre9, active compounds read low 1 | locus YGR229C, strain SMI1, active compounds read low 1.02 | locus YGR252W, strain gcn5, active compounds read low 0.949 | locus YHR013C, strain ard1, active compounds read low 1.06 | locus YHR027C, strain rpn1, active compounds read low 1.03 | locus YHR030C, strain SLT2, active compounds read low 0.991 and 0.959 | locus YHR079C, strain IRE1 (second series), active compounds read low 0.996 | locus YHR079C, strain IRE1, active compounds read low 1.03 | locus YHR094C, strain hxt1, active compounds read low 0.989 | locus YHR129C, strain ARP1, active compounds read low 0.99 | locus YHR142W, strain chs7, active compounds read low 1.06 | locus YHR200W, strain rpn10, active compounds read low 0.981 | locus YIL066C, strain RNR3, active compounds read low 0.985 | locus YIL073C, strain SPO22, active compounds read low 0.968 | locus YIL125W, strain kgd1, active compounds read low 0.997 | locus YIR030C, strain dcg1, active compounds read low 0.995 | locus YJL092W, strain hpr5, active compounds read low 1.02 | locus YJL095W, strain BCK1 (second series), active compounds read low 1.02 | locus YJL095W, strain BCK1, active compounds read low 1.01 and 0.947 | locus YJL115W, strain asf1, active compounds read low 1.02 | locus YJL129C, strain trk1, active compounds read low 1.07 | locus YJL134W, strain LCB3, active compounds read low 0.989 | locus YJL154C, strain vps35, active compounds read low 1.02 | locus YJL164C, strain tpk1, active compounds read low 1.02 | locus YJL166W, strain qcr8, active compounds read low 1.03 | locus YJL168C, strain set2, active compounds read low 0.994 | locus YJL187C, strain SWE1 (second series), active compounds read low 0.997 | locus YJL187C, strain SWE1, active compounds read low 1.02 | locus YJR043C, strain POL32, active compounds read low 0.995 | locus YJR066W, strain TOR1, active compounds read low 0.943
